Reference: the supplement of paper PMC10681739

The sequences below were run against T1, ETS1 (UniProt P14921) (assay: TF binding intensity (PBM fluorescence), negative control probe (arbitrary fluorescence units); higher = stronger binding).
T1 sequence: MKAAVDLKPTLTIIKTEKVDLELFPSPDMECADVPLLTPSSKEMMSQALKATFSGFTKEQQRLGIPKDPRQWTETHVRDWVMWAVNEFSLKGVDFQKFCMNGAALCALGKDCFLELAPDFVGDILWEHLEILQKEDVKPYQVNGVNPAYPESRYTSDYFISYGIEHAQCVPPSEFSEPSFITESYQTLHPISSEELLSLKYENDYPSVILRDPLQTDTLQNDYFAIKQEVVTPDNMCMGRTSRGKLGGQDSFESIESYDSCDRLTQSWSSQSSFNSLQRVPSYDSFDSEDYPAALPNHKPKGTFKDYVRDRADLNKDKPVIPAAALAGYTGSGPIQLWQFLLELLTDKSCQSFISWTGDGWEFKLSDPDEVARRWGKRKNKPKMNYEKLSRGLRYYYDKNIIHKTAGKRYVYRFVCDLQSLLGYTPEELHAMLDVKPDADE
Method: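 gcPBM negative-control 36-bp genomic probes lacking TF binding sites. Each was incubated with recombinant human ETS1 or RUNX1 alone and detected by antibody fluorescence. Values are medians over replicate spots (4 spots for the ETS1-RUNX1 arrays, 3 for the ETS1-ETS1 array). The probes sit in constant array flanks that are not printed.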

Row | Sequence | TF binding intensity
1 | CTACAAGTCGTGAAGGGGCGAGGCGCAAAAGCGTAG (protein concentration 10 nM) | 125
2 | AGGCCTGTAGCATTTAGCTGGCCTCTGAGGAATAAC (protein concentration 10 nM) | 101
3 | GTCCCGGCTCGACTCAGTCCTCCAGCCGCCCGGGGA (protein concentration 10 nM) | 120
4 | CTCGCGGCGCACTCCCAGAGGCTGGGGGGCCGGGGC (protein concentration 10 nM) | 183
5 | TCACTCTCTGGACAGGGCCCTCTGAGCAAGCAACCA (protein concentration 10 nM) | 109
6 | AAGTCCCTCCTCTAAACCACTTTGATGAGGACCAAA (protein concentration 1 nM) | 387
